# Article PMC7862700, “An all-to-all approach to the identification of sequence-specific readers for epigenetic DNA modifications on cytosine”
# Columns and labels:
# Experiment in all cases: DAPPL (digital affinity profiling via proximity ligation, sequencing); 10 mM Tris-HCl pH 7.5, 50 mM NaCl, 1 mM DTT, 4% glycerol, room temperature, 30 min; GST-TFs on glutathione beads, 16-mer random dsDNA library, 0.1% formaldehyde crosslink after washing; high values mean tight binding
# FEV = biological target: T1, FEV (Homo sapiens, UniProt Q99581 1-238); conditions: protein: recombinant; tags: N-terminal GST; dsDNA, one strand shown
# T1 sequence: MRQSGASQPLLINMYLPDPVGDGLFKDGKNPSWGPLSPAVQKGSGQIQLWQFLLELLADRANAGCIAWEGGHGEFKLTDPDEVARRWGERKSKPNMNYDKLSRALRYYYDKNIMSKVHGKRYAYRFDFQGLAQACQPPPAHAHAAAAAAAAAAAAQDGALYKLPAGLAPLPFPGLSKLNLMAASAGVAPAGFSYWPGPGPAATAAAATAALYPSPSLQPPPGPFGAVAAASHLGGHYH
# Procedure, shortened: (§1)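 Binding signal is each hexamer's read frequency for a factor divided by its frequency in the tag-only sample. The factors were GST-fused human transcription factors from yeast, captured on glutathione beads, DNA-barcoded and pooled with that sample. Pools were incubated with 200 nmole of a random double-stranded 16-mer DNA library in Tris/NaCl/DTT/glycerol buffer at room temperature for 30 min, then washed, crosslinked with 0.1% formaldehyde, proximity-ligated with BsaI/T4 ligase (1 h, 37 °C), PCR-amplified and sequenced on an Illumina NextSeq500.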
# ETV5 = ETV5 (Homo sapiens, UniProt P41161 1-510); conditions: protein: recombinant; tags: N-terminal GST; dsDNA, one strand shown
# Procedure, shortened: as §1
# HSF1 = HSF1 (Homo sapiens, UniProt Q00613 1-529); conditions: protein: recombinant; tags: N-terminal GST; chain copies: 3; dsDNA, one strand shown
# Procedure, shortened: as §1
# SPIC = biological target: T2, SPIC (Homo sapiens, UniProt Q8N5J4 1-248); conditions: protein: recombinant; tags: N-terminal GST; dsDNA, one strand shown
# T2 sequence: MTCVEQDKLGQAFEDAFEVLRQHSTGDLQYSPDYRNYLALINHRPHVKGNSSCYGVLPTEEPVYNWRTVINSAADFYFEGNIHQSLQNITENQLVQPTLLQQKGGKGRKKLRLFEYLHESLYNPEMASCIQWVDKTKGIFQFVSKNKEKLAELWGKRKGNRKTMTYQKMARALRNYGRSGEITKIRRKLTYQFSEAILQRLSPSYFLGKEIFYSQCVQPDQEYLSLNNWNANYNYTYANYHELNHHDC
# Procedure, shortened: as §1
# ELF4 = ELF4 (Homo sapiens, UniProt Q99607 1-663); conditions: protein: recombinant; tags: N-terminal GST; dsDNA, one strand shown
# Procedure, shortened: as §1
# ELK4 = biological target: T3, ELK4 (Homo sapiens, UniProt P28324-2 1-405); conditions: protein: recombinant; tags: N-terminal GST; dsDNA, one strand shown
# T3 sequence: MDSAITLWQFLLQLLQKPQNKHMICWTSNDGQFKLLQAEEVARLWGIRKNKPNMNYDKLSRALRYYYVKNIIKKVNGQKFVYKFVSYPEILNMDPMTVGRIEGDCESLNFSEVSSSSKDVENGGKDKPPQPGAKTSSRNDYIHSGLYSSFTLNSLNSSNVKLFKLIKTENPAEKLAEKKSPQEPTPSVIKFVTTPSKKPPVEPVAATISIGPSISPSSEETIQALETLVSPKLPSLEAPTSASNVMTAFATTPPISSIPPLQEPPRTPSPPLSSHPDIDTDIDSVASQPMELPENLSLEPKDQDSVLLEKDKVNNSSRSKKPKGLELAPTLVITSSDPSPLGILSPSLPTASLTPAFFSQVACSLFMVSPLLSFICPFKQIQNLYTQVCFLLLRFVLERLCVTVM
# Procedure, shortened: as §1
# ETV2 = biological target: T4, ETV2 (Homo sapiens, UniProt O00321 1-342); conditions: protein: recombinant; tags: N-terminal GST; dsDNA, one strand shown
# T4 sequence: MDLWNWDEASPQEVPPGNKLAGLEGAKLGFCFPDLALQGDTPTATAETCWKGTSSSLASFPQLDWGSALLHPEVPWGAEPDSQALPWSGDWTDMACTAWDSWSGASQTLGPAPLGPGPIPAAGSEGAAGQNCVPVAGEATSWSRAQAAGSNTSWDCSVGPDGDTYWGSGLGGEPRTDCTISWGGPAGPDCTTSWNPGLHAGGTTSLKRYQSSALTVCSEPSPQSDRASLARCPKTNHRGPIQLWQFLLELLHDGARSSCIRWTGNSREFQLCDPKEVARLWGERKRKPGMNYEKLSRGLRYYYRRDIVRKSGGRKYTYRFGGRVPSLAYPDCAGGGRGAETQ
# Procedure, shortened: as §1
# ELF3 = biological target: T5, ELF3 (Homo sapiens, UniProt P78545 1-371); conditions: protein: recombinant; tags: N-terminal GST; dsDNA, one strand shown
# T5 sequence: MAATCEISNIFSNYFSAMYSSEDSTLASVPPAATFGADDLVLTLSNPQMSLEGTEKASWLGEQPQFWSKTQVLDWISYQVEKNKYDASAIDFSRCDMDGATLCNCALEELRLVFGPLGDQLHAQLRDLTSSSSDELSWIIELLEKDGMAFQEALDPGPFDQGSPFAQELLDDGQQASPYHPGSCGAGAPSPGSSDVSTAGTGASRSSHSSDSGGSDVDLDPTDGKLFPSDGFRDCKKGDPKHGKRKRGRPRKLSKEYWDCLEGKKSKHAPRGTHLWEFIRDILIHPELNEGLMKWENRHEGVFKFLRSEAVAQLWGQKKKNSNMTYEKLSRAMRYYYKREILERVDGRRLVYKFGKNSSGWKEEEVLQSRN
# Procedure, shortened: as §1
# CRX = CRX (Homo sapiens, UniProt O43186 1-299); conditions: protein: recombinant; tags: N-terminal GST; dsDNA, one strand shown
# Procedure, shortened: as §1
# ETV1 = ETV1 (Homo sapiens, UniProt P50549 1-477); conditions: protein: recombinant; tags: N-terminal GST; dsDNA, one strand shown
# Procedure, shortened: as §1
# ERF = biological target: T6, ERF (Homo sapiens, UniProt P50548 1-548); conditions: protein: recombinant; tags: N-terminal GST; dsDNA, one strand shown
# T6 sequence: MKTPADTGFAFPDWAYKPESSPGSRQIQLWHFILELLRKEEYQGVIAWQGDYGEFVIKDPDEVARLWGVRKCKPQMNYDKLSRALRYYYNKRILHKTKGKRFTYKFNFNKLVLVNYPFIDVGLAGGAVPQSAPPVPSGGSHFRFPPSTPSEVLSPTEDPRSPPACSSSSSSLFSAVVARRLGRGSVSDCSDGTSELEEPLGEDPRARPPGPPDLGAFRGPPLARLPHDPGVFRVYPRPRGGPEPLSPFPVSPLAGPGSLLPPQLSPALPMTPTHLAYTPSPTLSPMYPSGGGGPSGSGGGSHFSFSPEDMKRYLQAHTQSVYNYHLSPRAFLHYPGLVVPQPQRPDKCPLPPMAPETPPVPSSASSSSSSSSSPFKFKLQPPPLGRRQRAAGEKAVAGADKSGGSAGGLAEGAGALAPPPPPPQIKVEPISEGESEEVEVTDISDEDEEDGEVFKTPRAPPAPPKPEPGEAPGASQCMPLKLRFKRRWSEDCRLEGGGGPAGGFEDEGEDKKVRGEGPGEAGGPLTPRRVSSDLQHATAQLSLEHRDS
# Procedure, shortened: as §1
# ETV3L = biological target: T7, ETV3L (Homo sapiens, UniProt Q6ZN32 1-361); conditions: protein: recombinant; tags: N-terminal GST; dsDNA, one strand shown
# T7 sequence: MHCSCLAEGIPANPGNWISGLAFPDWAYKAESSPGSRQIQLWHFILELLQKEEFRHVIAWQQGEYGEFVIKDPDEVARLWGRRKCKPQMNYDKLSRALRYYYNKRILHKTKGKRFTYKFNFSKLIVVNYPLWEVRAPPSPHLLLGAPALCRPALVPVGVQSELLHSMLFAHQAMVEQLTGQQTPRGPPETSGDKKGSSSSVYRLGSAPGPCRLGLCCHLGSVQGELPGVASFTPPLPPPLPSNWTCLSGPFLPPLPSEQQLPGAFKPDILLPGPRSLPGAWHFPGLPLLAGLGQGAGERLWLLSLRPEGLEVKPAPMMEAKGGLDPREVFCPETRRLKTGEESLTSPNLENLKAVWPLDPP
# Procedure, shortened: as §1
# ETS2 = biological target: T8, ETS2 (Homo sapiens, UniProt P15036 1-469); conditions: protein: recombinant; tags: N-terminal GST; dsDNA, one strand shown
# T8 sequence: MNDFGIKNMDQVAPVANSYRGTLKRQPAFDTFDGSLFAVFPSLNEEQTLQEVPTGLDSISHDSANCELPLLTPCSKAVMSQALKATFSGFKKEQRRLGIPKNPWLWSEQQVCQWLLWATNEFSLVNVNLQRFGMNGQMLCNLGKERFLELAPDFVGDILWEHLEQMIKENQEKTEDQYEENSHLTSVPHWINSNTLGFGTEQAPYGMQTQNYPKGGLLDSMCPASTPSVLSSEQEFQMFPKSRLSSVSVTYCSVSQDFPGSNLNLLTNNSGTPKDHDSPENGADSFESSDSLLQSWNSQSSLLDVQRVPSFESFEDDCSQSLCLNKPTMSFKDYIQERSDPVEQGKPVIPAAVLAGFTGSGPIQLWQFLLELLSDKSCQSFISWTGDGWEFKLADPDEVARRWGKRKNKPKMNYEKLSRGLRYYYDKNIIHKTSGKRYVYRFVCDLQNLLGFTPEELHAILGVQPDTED
# Procedure, shortened: as §1
# SPDEF = biological target: T9, SPDEF (Homo sapiens, UniProt O95238 1-335); conditions: protein: recombinant; tags: N-terminal GST; dsDNA, one strand shown
# T9 sequence: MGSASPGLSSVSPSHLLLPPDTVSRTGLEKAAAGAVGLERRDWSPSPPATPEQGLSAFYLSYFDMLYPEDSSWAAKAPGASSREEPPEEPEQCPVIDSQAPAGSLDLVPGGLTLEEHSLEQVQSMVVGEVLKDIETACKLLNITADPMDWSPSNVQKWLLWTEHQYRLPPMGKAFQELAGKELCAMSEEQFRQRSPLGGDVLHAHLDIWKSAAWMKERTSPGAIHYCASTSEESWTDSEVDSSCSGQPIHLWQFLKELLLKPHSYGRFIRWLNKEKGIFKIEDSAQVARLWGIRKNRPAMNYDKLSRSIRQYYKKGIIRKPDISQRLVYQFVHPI
# Procedure, shortened: as §1
# ETV7 = biological target: T10, ETV7 (Homo sapiens, UniProt Q9Y603 1-341); conditions: protein: recombinant; tags: N-terminal GST; dsDNA, one strand shown
# T10 sequence: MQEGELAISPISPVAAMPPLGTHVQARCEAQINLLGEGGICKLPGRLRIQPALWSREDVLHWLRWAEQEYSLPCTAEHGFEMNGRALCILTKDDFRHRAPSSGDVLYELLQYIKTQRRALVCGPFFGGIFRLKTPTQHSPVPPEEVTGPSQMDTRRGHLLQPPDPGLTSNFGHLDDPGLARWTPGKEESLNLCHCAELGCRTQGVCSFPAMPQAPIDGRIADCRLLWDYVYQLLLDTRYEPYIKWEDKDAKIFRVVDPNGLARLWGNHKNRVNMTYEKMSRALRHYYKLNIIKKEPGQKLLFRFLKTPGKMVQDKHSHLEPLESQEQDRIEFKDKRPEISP
# Procedure, shortened: as §1
# ELF5 = biological target: T11, ELF5 (Homo sapiens, UniProt Q9UKW6-2 1-255); conditions: protein: recombinant; tags: N-terminal GST; dsDNA, one strand shown
# T11 sequence: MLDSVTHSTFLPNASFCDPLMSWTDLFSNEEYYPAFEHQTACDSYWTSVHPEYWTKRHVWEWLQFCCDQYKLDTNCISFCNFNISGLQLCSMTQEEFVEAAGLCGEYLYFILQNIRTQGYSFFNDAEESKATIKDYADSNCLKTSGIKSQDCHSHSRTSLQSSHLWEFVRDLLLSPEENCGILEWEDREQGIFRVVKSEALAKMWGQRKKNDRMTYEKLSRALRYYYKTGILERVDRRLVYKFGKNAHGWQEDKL
# Procedure, shortened: as §1
# ETV3 = biological target: T12, ETV3 (Homo sapiens, UniProt P41162-2 1-143); conditions: protein: recombinant; tags: N-terminal GST; dsDNA, one strand shown
# T12 sequence: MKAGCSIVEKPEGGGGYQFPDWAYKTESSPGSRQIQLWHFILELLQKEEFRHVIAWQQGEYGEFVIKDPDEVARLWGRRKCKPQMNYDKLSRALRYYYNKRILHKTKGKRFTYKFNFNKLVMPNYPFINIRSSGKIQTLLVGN
# Procedure, shortened: as §1
# ETV6 = ETV6 (Homo sapiens, UniProt P41212 1-452); conditions: protein: recombinant; tags: N-terminal GST; dsDNA, one strand shown
# Procedure, shortened: as §1
# Sequence of CRX (O43186 whole entry): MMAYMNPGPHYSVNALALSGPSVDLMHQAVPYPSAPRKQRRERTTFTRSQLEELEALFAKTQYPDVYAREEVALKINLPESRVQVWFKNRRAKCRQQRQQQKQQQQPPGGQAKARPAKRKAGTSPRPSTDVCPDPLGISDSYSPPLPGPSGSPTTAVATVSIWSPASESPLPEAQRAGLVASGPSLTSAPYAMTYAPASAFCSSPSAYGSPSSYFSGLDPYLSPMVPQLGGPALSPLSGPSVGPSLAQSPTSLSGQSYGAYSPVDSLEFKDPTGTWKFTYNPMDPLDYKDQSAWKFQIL
# Sequence of ETV1 (P50549 whole entry): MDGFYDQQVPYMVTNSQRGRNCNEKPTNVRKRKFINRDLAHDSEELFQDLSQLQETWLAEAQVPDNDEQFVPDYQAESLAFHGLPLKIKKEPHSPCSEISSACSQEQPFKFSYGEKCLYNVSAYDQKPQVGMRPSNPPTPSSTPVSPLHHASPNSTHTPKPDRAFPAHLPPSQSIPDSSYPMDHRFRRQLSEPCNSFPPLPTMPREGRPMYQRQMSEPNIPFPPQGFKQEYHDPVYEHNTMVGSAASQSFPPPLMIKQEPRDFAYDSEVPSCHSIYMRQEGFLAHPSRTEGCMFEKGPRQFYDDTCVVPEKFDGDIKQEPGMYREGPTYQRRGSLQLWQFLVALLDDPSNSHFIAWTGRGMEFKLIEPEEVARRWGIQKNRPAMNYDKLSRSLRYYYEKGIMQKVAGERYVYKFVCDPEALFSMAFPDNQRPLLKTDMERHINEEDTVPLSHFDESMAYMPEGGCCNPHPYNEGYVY
# Sequence of HSF1 (Q00613 whole entry): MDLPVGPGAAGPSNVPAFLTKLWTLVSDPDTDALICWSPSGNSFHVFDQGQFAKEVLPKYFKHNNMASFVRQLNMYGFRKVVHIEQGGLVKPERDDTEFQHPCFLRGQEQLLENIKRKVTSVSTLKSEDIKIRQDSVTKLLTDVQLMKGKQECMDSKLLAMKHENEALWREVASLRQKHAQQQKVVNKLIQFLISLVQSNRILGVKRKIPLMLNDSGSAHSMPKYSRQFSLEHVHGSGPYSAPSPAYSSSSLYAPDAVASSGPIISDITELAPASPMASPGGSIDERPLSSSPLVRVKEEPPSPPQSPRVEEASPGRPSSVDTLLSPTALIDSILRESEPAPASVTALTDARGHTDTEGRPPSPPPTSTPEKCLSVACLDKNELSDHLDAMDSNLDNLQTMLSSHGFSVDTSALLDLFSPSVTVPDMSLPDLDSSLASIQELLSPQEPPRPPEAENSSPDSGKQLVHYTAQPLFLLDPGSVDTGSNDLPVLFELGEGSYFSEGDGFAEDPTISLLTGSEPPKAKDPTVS
# Sequence of ETV5 (P41161 whole entry): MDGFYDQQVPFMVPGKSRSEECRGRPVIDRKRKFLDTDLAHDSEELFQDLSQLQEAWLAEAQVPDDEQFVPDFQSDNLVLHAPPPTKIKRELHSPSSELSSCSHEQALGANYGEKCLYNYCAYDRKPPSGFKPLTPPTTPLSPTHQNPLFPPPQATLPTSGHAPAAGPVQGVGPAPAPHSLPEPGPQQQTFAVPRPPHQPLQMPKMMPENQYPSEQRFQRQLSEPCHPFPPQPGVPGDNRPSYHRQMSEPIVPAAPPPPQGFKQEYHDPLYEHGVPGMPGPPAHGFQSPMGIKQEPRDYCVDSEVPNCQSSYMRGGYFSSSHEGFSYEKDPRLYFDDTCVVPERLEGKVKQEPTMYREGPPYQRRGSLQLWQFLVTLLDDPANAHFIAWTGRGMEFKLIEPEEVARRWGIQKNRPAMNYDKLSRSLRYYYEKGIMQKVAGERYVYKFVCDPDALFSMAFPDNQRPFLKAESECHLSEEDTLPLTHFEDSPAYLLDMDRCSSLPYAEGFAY
# Sequence of ETV6 (P41212 whole entry): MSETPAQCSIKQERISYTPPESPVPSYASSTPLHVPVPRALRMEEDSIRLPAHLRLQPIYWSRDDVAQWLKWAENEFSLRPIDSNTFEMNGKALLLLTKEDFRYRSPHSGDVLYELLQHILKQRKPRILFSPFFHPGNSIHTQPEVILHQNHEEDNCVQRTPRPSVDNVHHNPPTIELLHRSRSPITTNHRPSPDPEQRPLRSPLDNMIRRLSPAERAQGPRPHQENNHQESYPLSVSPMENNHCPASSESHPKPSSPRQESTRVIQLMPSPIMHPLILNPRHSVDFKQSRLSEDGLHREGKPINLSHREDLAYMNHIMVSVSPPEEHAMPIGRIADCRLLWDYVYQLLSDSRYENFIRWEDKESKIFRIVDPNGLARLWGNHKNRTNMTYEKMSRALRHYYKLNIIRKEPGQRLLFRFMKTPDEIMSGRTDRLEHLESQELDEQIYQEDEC
# Sequence of ELF4 (Q99607 whole entry): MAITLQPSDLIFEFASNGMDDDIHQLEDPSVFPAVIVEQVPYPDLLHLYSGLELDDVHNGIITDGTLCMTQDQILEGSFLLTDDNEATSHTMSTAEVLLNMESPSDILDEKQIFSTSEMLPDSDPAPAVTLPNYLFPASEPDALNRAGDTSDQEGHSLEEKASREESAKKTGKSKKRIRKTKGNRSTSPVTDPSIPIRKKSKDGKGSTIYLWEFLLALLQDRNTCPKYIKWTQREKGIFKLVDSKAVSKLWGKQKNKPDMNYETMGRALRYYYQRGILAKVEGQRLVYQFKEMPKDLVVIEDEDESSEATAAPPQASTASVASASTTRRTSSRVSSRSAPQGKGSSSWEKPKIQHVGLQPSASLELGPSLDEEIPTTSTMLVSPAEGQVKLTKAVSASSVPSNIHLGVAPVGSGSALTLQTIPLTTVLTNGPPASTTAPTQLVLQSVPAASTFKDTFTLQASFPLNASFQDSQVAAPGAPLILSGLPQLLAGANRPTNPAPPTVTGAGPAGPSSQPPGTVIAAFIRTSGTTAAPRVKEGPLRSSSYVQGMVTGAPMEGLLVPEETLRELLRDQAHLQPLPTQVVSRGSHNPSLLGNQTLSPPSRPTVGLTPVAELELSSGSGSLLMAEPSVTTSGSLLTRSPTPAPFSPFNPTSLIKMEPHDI
sequence,measurement,setting,value
CCTTAT,binding signal,FEV,"1.4 fold enrichment (6-mer frequency, TF over GST control)"
same,binding signal,ETV5,"1.41 fold enrichment (6-mer frequency, TF over GST control)"
same,binding signal,HSF1,"1.35 fold enrichment (6-mer frequency, TF over GST control)"
same,binding signal,SPIC,"1.33 fold enrichment (6-mer frequency, TF over GST control)"
same,binding signal,ELF4,"1.47 fold enrichment (6-mer frequency, TF over GST control)"
same,binding signal,ELK4,"1.45 fold enrichment (6-mer frequency, TF over GST control)"
same,binding signal,ETV2,"1.39 fold enrichment (6-mer frequency, TF over GST control)"
same,binding signal,ELF3,"1.37 fold enrichment (6-mer frequency, TF over GST control)"
same,binding signal,CRX,"1.77 fold enrichment (6-mer frequency, TF over GST control)"
same,binding signal,ETV1,"1.62 fold enrichment (6-mer frequency, TF over GST control)"
same,binding signal,ERF,"1.41 fold enrichment (6-mer frequency, TF over GST control)"
same,binding signal,ETV3L,"1.46 fold enrichment (6-mer frequency, TF over GST control)"
same,binding signal,ETS2,"1.41 fold enrichment (6-mer frequency, TF over GST control)"
same,binding signal,SPDEF,"1.71 fold enrichment (6-mer frequency, TF over GST control)"
same,binding signal,ETV7,"1.49 fold enrichment (6-mer frequency, TF over GST control)"
same,binding signal,ELF5,"1.73 fold enrichment (6-mer frequency, TF over GST control)"
same,binding signal,ETV3,"1.39 fold enrichment (6-mer frequency, TF over GST control)"
same,binding signal,ETV6,"1.42 fold enrichment (6-mer frequency, TF over GST control)"
